The campaign covered roughly 1,000 compounds. About 160 (16%) were called active. No rule for the calls is given here. The list shows a part of the results.
target: Neutrophil cytosol factor 1 (Homo sapiens) (UniProt P14598); experiment: p47phox binding inhibitors, dose response, biochemical, NADPH oxidase regulatory subunit, fluorescence polarization (AID 1275); settings: at 12.5 µM
Sequence (P14598 whole entry, looked up): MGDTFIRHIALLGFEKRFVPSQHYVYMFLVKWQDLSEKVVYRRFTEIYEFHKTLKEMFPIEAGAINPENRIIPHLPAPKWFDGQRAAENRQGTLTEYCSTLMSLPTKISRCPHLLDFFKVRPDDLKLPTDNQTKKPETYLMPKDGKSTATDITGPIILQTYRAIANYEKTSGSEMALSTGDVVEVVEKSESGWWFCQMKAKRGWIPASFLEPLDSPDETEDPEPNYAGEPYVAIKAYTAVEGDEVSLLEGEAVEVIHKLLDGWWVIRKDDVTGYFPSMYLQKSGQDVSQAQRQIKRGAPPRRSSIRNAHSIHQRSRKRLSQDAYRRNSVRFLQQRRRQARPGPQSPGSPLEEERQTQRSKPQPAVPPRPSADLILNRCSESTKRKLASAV

Percent of control, lower = inhibition, active:
N#CC(C#N)=C1C=C2C=C(N3CCCCC3)CCC2CC1 (stereo unspecified) 107, Cc1ccc(-n2c(C)cc(C3N=C(N)Nc4nc5ccccc5n43)c2C)c(C)c1 (stereo unspecified) 66.2, CCN1CCN(Cc2ccc(NC(=O)c3ccc(C)c(NC(=O)c4c[nH]c5cc(C(F)(F)F)ccc5c4=O)c3)cc2C(F)(F)F)CC1 53.8, CN(C)c1ccc(/C=C/C(=O)c2cc(Cl)ccc2O)cc1 50.8, Cc1ccc2cc3c(N)c4c(C)ccc(C)c4nc3nc2c1 51.8, CN(C)c1ccc(/C=C(\C#N)C(=O)c2ccccc2)cc1 69.6

Source: PubChem BioAssay AID1275 (Emory University Molecular Libraries Screening Center, 2008)
